Hits are enriched below; roughly 2.2% of the tested compounds scored in any of these assays.
GRK2 inh – inhibitors of human GRK2 displacing RNA aptamer | 0.59% of 330,000 active | P25098 | inhibition of aptamer binding, % at 10 µM | bead flow cytometry, FAM-aptamer displacement from GRK2;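 active = inhibition of aptamer binding above 40%, roughly 3 SD of noise, on plates passing a quality check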;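 note: median bead fluorescence of bound FAM aptamer so fluorescent compounds give negative values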
NOD2-RIPK2 inh – NOD2-RIPK2 protein interaction inhibition | inhibition, % at 4.98 µM | 0.38% of 360,000 active | CHO BLA complementation NOD2-RIPK2, CCF4 ratio | O43353 | AID 624267; in the data active = inhibition above about 21%
ANO1 activ – activates or potentiates the mouse TMEM16A chloride channel; Q8BHY3; HEK293 TMEM16A/YFP-H148Q/I152L, iodide quench fluorescence; hits give low values; B-score at 10 µM; 0.3% of 340,000 active; AID 623877;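 active = fluorescence-ratio B-score plate-corrected deviation score at least 3 library SD below zero, with starting fluorescence score within 5 deviations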;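 note: channel opened by trigger with iodide after compound preincubation; score built on the fluorescence ratio of max minus min over baseline; more negative score means more quench and so TMEM16A activation or potentiation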
ANO1 block – inhibitors of mouse TMEM16A calcium-activated chloride channel | HEK293 TMEM16A/YFP iodide influx fluorescence, ionomycin | normalized B-score (activity score, 25-100; higher = stronger inhibition) at 10 µM | 1.2% of 310,000 active | AID 588511;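 active = ratio plate-corrected score three or more library SD toward inhibition, starting fluorescence score within five deviations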;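 note: score derived from kinetic fluorescence span divided by baseline fluorescence per well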
TLR4 MyD88 comp – blocks binding of human TLR4 to MyD88. inhibition, % at 8.4 µM. O00206+Q99836. HeLa CL3-4 TLR4/MyD88 BLA complementation, FRET ratio. 0.18% of 200,000 active; in the data active = inhibition above about 25%
TLR9-MyD88 block – TLR9-MyD88 interaction inhibition. inhibition, % at 4.98 µM. AID 504734. 0.21% of 340,000 active. Q9NR96+Q99836. CHO BLA complementation TLR9-MyD88, CCF4 FRET ratio;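 active = inhibition above the mean over all tested compounds plus 3 SD, cut at about 21% in these data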
TLR9-MyD88 conf – confirmation of human TLR9-MyD88 binding inhibitors | shares compounds with TLR9-MyD88 block | CHO TLR9/MyD88 BLA complementation, CCF4 FRET ratio | inhibition, % at 4.98 µM | 51% of 680 active;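 active = mean inhibition across three repeats above about 21% taken from the earlier screen, limit read from the data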;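 note: blue over green emission ratio reports constitutive TLR9 MyD88 association via BLA complementation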
Target sequence (Q9NR96 whole entry, looked up): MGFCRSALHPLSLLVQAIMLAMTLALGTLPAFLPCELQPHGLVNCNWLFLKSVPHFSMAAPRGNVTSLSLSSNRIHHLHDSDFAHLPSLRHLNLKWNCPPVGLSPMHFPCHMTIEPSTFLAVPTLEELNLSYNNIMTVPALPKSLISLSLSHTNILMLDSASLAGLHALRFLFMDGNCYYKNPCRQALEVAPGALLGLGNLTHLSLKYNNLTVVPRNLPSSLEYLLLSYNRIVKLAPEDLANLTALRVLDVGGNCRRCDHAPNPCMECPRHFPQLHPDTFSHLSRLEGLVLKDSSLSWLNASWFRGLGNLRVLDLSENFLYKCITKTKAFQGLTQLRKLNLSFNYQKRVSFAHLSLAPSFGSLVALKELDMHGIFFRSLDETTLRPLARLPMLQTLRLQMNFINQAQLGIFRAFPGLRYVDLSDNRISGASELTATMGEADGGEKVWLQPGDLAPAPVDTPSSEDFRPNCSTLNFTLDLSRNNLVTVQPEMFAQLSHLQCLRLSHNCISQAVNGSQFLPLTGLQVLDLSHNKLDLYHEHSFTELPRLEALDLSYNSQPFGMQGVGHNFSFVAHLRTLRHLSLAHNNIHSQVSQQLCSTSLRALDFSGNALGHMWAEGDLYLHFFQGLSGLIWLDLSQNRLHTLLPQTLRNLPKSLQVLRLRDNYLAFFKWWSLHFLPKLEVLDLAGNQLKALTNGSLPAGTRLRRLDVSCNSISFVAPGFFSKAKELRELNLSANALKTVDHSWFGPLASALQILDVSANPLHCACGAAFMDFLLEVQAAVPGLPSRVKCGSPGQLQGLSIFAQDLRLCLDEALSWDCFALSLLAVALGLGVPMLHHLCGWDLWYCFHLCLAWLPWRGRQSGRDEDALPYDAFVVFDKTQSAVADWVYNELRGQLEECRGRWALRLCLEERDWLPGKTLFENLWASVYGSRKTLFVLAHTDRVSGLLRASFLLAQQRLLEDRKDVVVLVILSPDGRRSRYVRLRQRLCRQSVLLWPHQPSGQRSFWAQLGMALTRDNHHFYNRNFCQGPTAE
BLA nonselective – beta-lactamase reporter inhibition, counter-screen artifact; shares compounds with TLR9-MyD88 block; CHO-BLA cells, CCF4 FRET ratio, BLA reporter; inhibition, % at 4.98 µM; 7% of 680 active;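 active = mean inhibition above a 50% cutoff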;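 note: counterscreen of TLR9-MyD88 hits on CMV-driven BLA in CHO-K1 cells; higher means less blue over green ratio so more BLA blockade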
TLR9 CHO tox – CHO cell toxicity counter-screen for TLR9-MyD88 inhibitors; shares compounds with TLR9-MyD88 block; TLR9-MyD88 CHO cells cytotoxicity, luminescence; inhibition, % at 4.98 µM; 39% of 680 active; in the data active = inhibition above about 11%
A number is an active result; n = inactive; x = no result given.

SMILES	GRK2 inh	NOD2-RIPK2 inh	ANO1 activ	ANO1 block	TLR4 MyD88 comp	TLR9-MyD88 block	TLR9-MyD88 conf	BLA nonselective	TLR9 CHO tox
O=C(CCCN1C(=O)NC2(CCCC2)C1=O)Nc1ccc(F)cc1	n	n	n	x	x	n	x	x	x
CCn1nc(NC(=O)c2cccnc2)c2cc3cccc(C)c3nc21	n	n	n	n	n	23	n	n	n
Cc1oc(-c2cc(F)ccc2F)nc1CN1CCN(c2cnccn2)CC1	n	n	n	n	n	22	n	n	n
CS(=O)(=O)c1ncc(Cl)c(C(=O)Nc2ccc(OC(F)F)cc2)n1	n	73	n	n	x	42	45	n	97
O=C1c2ccccc2C(=O)N1CCCCSc1nnc(-c2ccc(OC(F)F)cc2)o1	n	n	n	n	n	n	x	x	x
Nc1nc2cc3c(cc2cc1C(=O)NCc1ccc(F)cc1)OCO3	x	n	x	x	x	x	x	x	x
O=C(Oc1ccc(-c2nnco2)cc1)N(c1ccccc1)c1ccccc1	n	n	n	n	n	n	x	x	x
COc1cc(N(C(C)=O)c2ccc(O)c(C(=O)O)c2)c2ncccc2c1	x	n	x	x	x	n	x	x	x
O=Nc1c(O)n(Cc2ccc(Cl)cc2Cl)c2ccccc12	n	n	n	n	n	33	23	n	n
CCOC(=O)Cc1csc(NC(=O)c2cccc(OC)c2)n1	n	n	n	n	n	n	x	x	x
CCOC(=O)C1CCCN(C(=O)c2cc3c(-c4cccc(OC)c4)nn(C)c3s2)C1 (centres undefined)	n	n	n	n	n	28	n	n	27
O=C(Nc1ccc2c(c1)OCO2)C1CC(=O)N(c2ccc3c(c2)OCCO3)C1 (centres undefined)	n	n	n	n	n	n	x	x	x
Nc1ccn(CC(=O)NCCc2ccccn2)c(=O)n1	n	n	n	x	x	n	x	x	x
Nc1cccc2c1C(=O)N(C(=O)c1ccc(Cl)c(S(=O)(=O)N3CCCCCC3)c1)C2=O	n	n	n	n	n	28	n	n	n
CNC(=O)NC(=O)COC(=O)CCCSc1nc2ccccc2s1	n	n	n	n	n	n	x	x	x
Cc1cccc(NC(=O)CSc2nc(=O)n(CCCN3CCOCC3)c3c2CCCC3)c1	n	n	n	n	x	n	x	x	x
CC(=O)c1cccc(OCC(=O)Nc2cccc(C(=O)Nc3c(C)n(C)n(-c4ccccc4)c3=O)c2)c1	n	n	n	x	x	n	x	x	x
CCOC(=O)/C=C1\SCC(=O)N1CC(=O)NCCc1ccc(F)cc1	n	n	n	n	n	n	x	x	x
CC(C)NC(=S)N/N=C/c1cc(Br)ccc1O	n	n	n	n	n	21	n	n	n
CCn1c(SCC(=O)N2CCOCC2)nc2sc3c(c2c1=O)CCCC3	n	n	n	n	n	n	x	x	x
CCN1C[C@@H]2[C@@H]3C(=O)N(Cc4ccccc4)C(=O)[C@@H]3[C@](CC)(C1=O)N2C(=O)c1ccc(F)cc1	x	n	n	x	x	n	x	x	x
CCOC(=O)C1=CN(Cc2ccco2)S(=O)(=O)N(C)C1c1ccc2ccccc2c1 (centres undefined)	n	n	n	x	x	n	x	x	x
Cc1ccc(Cn2c(O)c(N=O)c3ccccc32)cc1	n	n	n	n	n	24	n	n	n
O=[N+]([O-])c1ccc(C=CC=Cc2ccccc2)cc1	x	n	x	x	x	25	n	n	n
CCOC(=O)Cc1csc(/N=C/c2c(O)n(-c3ccccc3C(F)(F)F)c(=O)c3ccccc23)n1	n	n	n	n	n	22	n	n	n
SMILES	GRK2 inh	NOD2-RIPK2 inh	ANO1 activ	ANO1 block	TLR4 MyD88 comp	TLR9-MyD88 block	TLR9-MyD88 conf	BLA nonselective	TLR9 CHO tox
CCc1ccccc1Oc1nc(NCc2ccccc2)nc2ccsc12	x	n	x	x	x	x	x	x	x
Cc1cccc(N(CC(=O)NCCc2ccccc2)C(=O)CCC(=O)Nc2ccccn2)c1C	n	n	n	n	x	n	x	x	x
COc1ccccc1C(=O)Nc1onc(C)c1C#N	n	n	n	n	n	22	n	n	n
O=[N+]([O-])c1ccc2c(c1)C=C1CCCCC1(N1CCCCC1)O2 (centres undefined)	n	n	n	n	n	24	n	n	n
CS(=O)(=O)c1ncc(Cl)c(C(=O)Nc2ccc(N3CCOCC3)cc2)n1	n	47	n	n	n	43	47	n	95
Cc1ccsc1C1C=C(c2cccc(Br)c2)Nc2ncnn21 (centres undefined)	n	n	n	n	n	28	n	n	n
Clc1ccc(Cc2ccc(Cl)nn2)c(Cl)c1	n	n	n	n	n	n	x	x	x
CCS(=O)(=O)Nc1ccc(C(=O)c2ccccc2)cc1	n	n	n	n	n	22	n	n	n
CN(C)/C=C1\C=C2C(=O)c3ccccc3N2C1=O	n	n	n	n	x	23	n	n	n
COc1ccc(C(=O)NCc2ccc3c(c2)cc(C)n3C)cc1	n	n	n	n	n	n	x	x	x
CC1(Cc2ccc(C(F)(F)F)o2)C(=O)Nc2cc(-c3ccc(F)cc3F)ccc21 (centres undefined)	x	n	x	x	x	x	x	x	x
O=C(CSc1nncs1)Nc1nccs1	n	n	n	n	x	26	n	n	n
O=C1C2CCCCN2C(=O)N1CCN1CCN(c2cccc(Cl)c2)CC1 (centres undefined)	x	n	n	x	x	n	x	x	x
CCCNC(=O)C1(C)CCN(C(=O)c2ccc3snnc3c2)C1 (centres undefined)	x	n	x	x	x	x	x	x	x
Cc1cccc(NS(=O)(=O)c2ccc(C(=O)NCC(c3ccco3)N(C)C)cc2)c1C (centres undefined)	n	n	n	n	x	n	x	x	x
CC(=O)Nc1nc2n(n1)C(c1ccccc1)C=C(c1ccccc1)N2 (centres undefined)	n	56	n	n	n	56	34	n	n
O=C(CSc1nnc(CNC(=O)c2ccccc2)o1)NCC1CCCO1 (centres undefined)	n	n	n	n	x	n	x	x	x
Cc1nn(C)c(C)c1C(C)NC(=O)c1cc(COc2ccc(F)c(F)c2)on1 (centres undefined)	n	n	n	n	x	n	x	x	x
C/C(Cl)=C\Cn1c(O)c(N=O)c2ccccc21	n	n	n	n	n	21	n	n	n
Cc1onc(-c2ccccc2)c1C(=O)N(Cc1ccccc1)C(C)C	n	n	n	n	x	n	x	x	x
O=C1/C(=C\c2cc([N+](=O)[O-])ccc2O)SC(=S)N1Cc1ccc(Cl)cc1	n	n	n	n	x	24	n	n	n
CCN(CC)c1ccc(C=NNc2ccc([N+](=O)[O-])cn2)cc1	x	n	n	x	x	22	38	n	n
CS(=O)(=O)Nc1nc2n(n1)C(c1ccccc1)C=C(c1ccc(Br)cc1)N2 (centres undefined)	n	47	n	n	n	37	n	n	n
